# Most compounds without a hit are left out; they make up all but 2.2% or so of the library.
# Mm-Cpn inhibitor: Inhibitors of TCP-1 ring complex (TRiC) of Methanococcus maripaludis (MmCpn): qHTS; purified Mm-Cpn ATPase, ADP Transcreener TR-FRET; 330,000 compounds, 0.031% hits; Potency, µM (titrated, usually from 76.9 µM), actives largely listed as inhibitors; Chaperonin Mm-Cpn (Methanococcus maripaludis); note: nearly all actives have a fitted effect of over 80% in size
#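 ATP (10 uM final) was added to archaeal chaperonin (25 nM final) after 10 min exposure to test compound at 37°C; after 30 min further incubation, ADP was detected by competitive TR-FRET.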
# GLP1R cytotox: qHTS of GLP-1 Receptor Inverse Agonists: Cytotox Screen | HEK293 cAMP-luciferase reporter cells, luminescence, 24 h | Potency, µM (highest dose often 38.3 µM), actives largely listed as inhibitors | 410,000 compounds, 0.13% hits | AID 624418, 2012;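 note: loss of luciferase light is scored as toxicity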
#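 MLSMR compounds, 24 hr on cells at 37 deg C/5% CO2; luminescence after luciferase reagent (12 min RT). Inhibition counted as the undesired cytotoxic outcome.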
# GLP-1R agonist: qHTS of GLP-1 Receptor Agonists; Potency, µM (doses to about 45.6 µM), most hits filed as activators; HEK293 GLP-1R CRE-luciferase, luminescence, 4-6 h; cells express a hypersensitive GLP-1R form; 380,000 compounds, 0.007% hits; AID 624172, 2012
# Target sequence (P43220 whole entry, looked up): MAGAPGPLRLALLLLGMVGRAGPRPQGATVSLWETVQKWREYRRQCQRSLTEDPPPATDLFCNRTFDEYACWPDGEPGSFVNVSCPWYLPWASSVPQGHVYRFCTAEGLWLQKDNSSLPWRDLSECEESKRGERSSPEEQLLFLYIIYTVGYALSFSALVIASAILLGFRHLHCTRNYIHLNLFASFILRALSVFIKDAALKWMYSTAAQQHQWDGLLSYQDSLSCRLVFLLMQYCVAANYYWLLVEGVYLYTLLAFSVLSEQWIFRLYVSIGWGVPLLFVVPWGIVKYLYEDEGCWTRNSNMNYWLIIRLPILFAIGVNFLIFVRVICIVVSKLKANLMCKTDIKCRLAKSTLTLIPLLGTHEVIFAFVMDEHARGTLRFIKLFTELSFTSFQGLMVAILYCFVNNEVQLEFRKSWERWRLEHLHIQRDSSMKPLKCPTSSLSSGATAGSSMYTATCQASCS
# uPA generation: qHTS for Inhibitors of Cell Surface uPA Generation; cell surface uPA generation assay, qHTS; Potency, µM (series often up to 38.3 µM), hits mostly inhibitors; 330,000 compounds, 0.31% hits; active = well fitted inhibition curve with a large enough effect; inconclusive = small, poorly fitted or top-dose-only effect; inactive = no such curve, though single readings can be large or run the other way; tested in mouse RAW 264.7 cells; note: nearly all actives have a fitted effect of over 55% in size
# CCT chaperon mod: High-Throughput Screening for Modulators of Cytosolic Chaperonin Activity; 360,000 compounds, 0.3% hits; purified chaperonin ATPase assay, HTRF ADP detection, 30 min; activity change, % (concentration not given with the values), hits read low; in the data active = activity change below about -30%
#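 First, chaperonin was dispensed at 40 nM or 20 nM final depending on batch activity. Next, compounds were pinned at 76 uM and ATP added at 10 uM. After 30 min at 37 °C, ADP detection reagents ran 30 min at ambient temperature.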
# GLP-1R inv ag: qHTS of GLP-1 Receptor Inverse Agonists (Inhibition Mode) | Glucagon-like peptide 1 receptor (Homo sapiens), P43220 | HEK293 GLP-1R CRE-luciferase, luminescence, 24 h; GLP-1R form is constitutively active | Potency, µM (doses to about 38.3 µM), most hits filed as inhibitors | 410,000 compounds, 1.6% hits | AID 624417, 2012; note: nearly all actives have a fitted effect of over 55% in size
#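 Assay principle: reduced luminescence from a cAMP-responsive reporter in HEK293 cells co-expressing a constitutively active GLP-1R. Conditions: 24 hr compound incubation, 37 deg C, 5% CO2.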
# Hits are given with their value; . = inactive; ? = inconclusive; / = not tested or not shown. Unless noted, calls come from the whole dose curve; as a rule, active = well fitted curve in the direction sought with a large enough effect; inconclusive = small, poorly fitted or top-dose-only effect, or another doubt; inactive = no such curve, though single readings can be large; an effect the other way counts as inactive or inconclusive.
SMILES,Mm-Cpn inhibitor,GLP1R cytotox,GLP-1R agonist,uPA generation,CCT chaperon mod,GLP-1R inv ag
O=S(=O)(Nc1ccc(-c2ccc(N3CCCCC3)nn2)cc1)c1ccc(OC(F)(F)F)cc1,/,.,/,/,/,11µM
CC(=O)c1ccc(OCc2cc(C(=O)N(C)Cc3ccccn3)no2)cc1,.,.,.,.,.,.
Cc1ccc2c(c1C)-c1c(ccc(C)c1C)C(=O)C2=O,/,?,.,.,.,0.794µM
CO/N=C(/CNC(=O)c1ccc(Cl)cc1Cl)c1ccc(Cl)cc1,.,.,.,.,.,.
Cc1nn(CCCC(=O)Nc2cccc(F)c2)c(=O)c2c1sc1ccccc12,/,.,/,/,/,.
Cc1cc(C(=O)CSc2nc3ccccc3[nH]2)c(C)n1CC1CCCO1 (centres undefined),.,.,.,.,.,4µM
COC(=O)c1c(-c2ccccc2)csc1N,/,.,.,.,.,.
CN(C)CCN(C(=O)c1ccc2ccccc2c1)c1nc2ccc(Br)cc2s1,.,.,.,.,.,.
c1coc(CNc2nc(N3CCCCC3)nc3ccccc23)c1,.,?,.,.,.,?
COc1ccc(S(=O)(=O)Nc2cc3c4c(oc3c3ccccc23)CCCC4=O)cc1,.,?,.,.,.,5.01µM
CCOc1ccc(NC(=O)Cn2nc(CC)n3c(cc4sccc43)c2=O)cc1,/,.,/,/,/,.
CC1CCN(S(=O)(=O)N2CCCC(C(=O)NCc3ccccc3Cl)C2)CC1 (centres undefined),.,.,.,.,.,7.1µM
OCC1OC(OC2C(CO)OC(OC3C(CO)OC(O)C(O)C3O)C(O)C2O)C(O)C(O)C1O (centres undefined),/,/,.,/,/,/
CO/N=C(/CNC(=O)c1cccc(Cl)c1)c1ccc(Cl)cc1,.,.,.,.,.,11µM
CCOc1ccc(C(C(=O)NCC2CCCO2)N(C(=O)c2snc(C(N)=O)c2N)c2ccc(F)cc2)cc1 (centres undefined),.,.,.,.,.,.
CS(=O)(=O)n1nc(-c2ccco2)nc1NCc1ccccc1Cl,/,.,/,/,/,.
Cn1c(=O)c2c(nc(CN3CCN(Cc4ccccc4)CC3)n2Cc2cccc(Cl)c2)n(C)c1=O,.,.,.,.,.,?
COc1ccc(OCc2cccc(C(=O)O)c2)cc1,.,.,.,.,.,.
CCOc1ccc(-c2cc(C(=O)N3CCN(c4ccc(C)cc4)C(C)C3)c3ccccc3n2)cc1 (centres undefined),/,.,/,/,/,.
Cc1ccc(NC(=S)NCc2ccc3[nH]c4c(c3c2)CCCC4)cc1,.,?,.,.,.,12.6µM
Cc1ccc(OCCN2C(=O)C(=O)c3cc(C)ccc32)cc1,.,.,.,?,.,.
CCCCN1CC(c2nc3ccccc3n2CCCCOc2cc(C)cc(C)c2)CC1=O (centres undefined),/,.,/,/,/,10µM
CC(NC(=O)Cc1ccc(-c2ccccc2)cc1)c1ccccc1 (centres undefined),.,.,.,.,-43,?
CC(C)CC(=O)N1CCN(Cc2ccc(Cl)cc2)CC1,.,.,.,.,.,?
CCOC(=O)c1c(C)oc2nc(C)nc(NCC3CCN(Cc4ccccc4C)CC3)c12,/,.,/,/,/,.
SMILES,Mm-Cpn inhibitor,GLP1R cytotox,GLP-1R agonist,uPA generation,CCT chaperon mod,GLP-1R inv ag
COc1ccccc1N(Cc1ccccc1)S(=O)(=O)c1cccc(C(=O)Nc2cc(C)ccn2)c1,.,.,.,.,.,4.5µM
Cc1cc(N2CCN(C)CC2)nc2ccc(NC(=S)N3CCCCCC3)cc12,.,.,.,?,.,11µM
Cc1cccc(Cc2c(C)nc3nc(SCc4ccccc4F)nn3c2C)c1,/,.,/,/,/,.
CC(C)(C)NC(=O)c1ccc2c(c1)C1C3CCC(C3)C1C(c1ccccc1)N2 (centres undefined),.,.,.,.,.,2.8µM
CCCCNCCOCCSc1ccc(Cl)cc1,?,.,.,.,.,.
CC1C(=O)C(C)C(c2cc(Br)ccc2O)NC1c1cc(Br)ccc1O (centres undefined),/,?,.,.,.,5µM
CN(C)c1ccc(NC(=O)Cn2cc(S(=O)(=O)Cc3ccccc3Cl)c3ccccc32)cc1,/,.,/,/,/,?
COc1ccccc1N(C(=O)CCl)c1cn(C(C)=O)c2ccccc12,.,?,.,?,.,3.2µM
COc1cccc(C2CCCN2Cc2nc(CCC(C)C)no2)c1 (centres undefined),.,.,.,.,.,?
CCC1=Nc2cc(C(=O)NCc3ccc(C)cc3)ccc2Sc2ccc(C)cc21,/,.,/,/,/,7.08µM
CCc1ccc(CN2CCC(n3nccc3NC(=O)c3ccccc3C)CC2)cc1,.,?,.,.,.,5.6µM
Cc1ccc2nc(N(CCCN(C)C)C(=O)c3ccc(S(=O)(=O)N4CCCCCC4)cc3)sc2c1,.,?,.,.,.,?
Cc1cc(C)cc(NC(=O)Nc2cc(S(=O)(=O)N(C)C)ccc2C)c1,.,.,.,.,.,10µM
CCN1CC(CN(C)Cc2nc(COc3ccccc3)no2)CC1=O (centres undefined),.,.,.,.,.,.
O=C1OC2(c3ccccc31)c1cc(I)c(O)c(I)c1Oc1c2cc(I)c(O)c1I,32µM,/,.,/,/,/
CCCCN(C)CCCNC(=O)c1cn(CC)c2ccc(S(=O)(=O)N3CCc4ccccc4C3)cc2c1=O,.,?,.,.,-59.3,?
CC1(C)CC(C(=O)Nc2ccccc2)C(=O)O1 (centres undefined),/,.,.,.,.,.
C[C@@H](CO)NC(=O)c1ccc2c3n(nc2c1)-c1ccc(Cl)cc1CO3,.,.,.,4.5µM,.,.
OC(CNCCc1ccc(Cl)cc1)COc1cc(Cl)ccc1Cl (centres undefined),.,?,.,.,.,10µM
CCN(CC)CC#CC(OC)(c1ccccc1)c1ccccc1,.,.,.,/,.,5µM

# High-throughput results from PubChem BioAssay.
